Measured values reported in article PMC5540273 (PLoS ONE, 2017).

Key:
Settings in all cases: concentration: 1 μM, replicates: in singlicate; n = 1
[1] = tested on: TYK2(JH2domain-pseudokinase)
[2] = tested on: TYRO3
[3] = tested on: ULK1
[4] = tested on: ULK2
[5] = tested on: ULK3
[6] = tested on: T1, VEGFR2
T1 construct: gene KDR

[7] = tested on: T2, VPS34
T2 construct: gene PIK3C3

[8] = tested on: VRK2
[9] = tested on: WEE1
[10] = tested on: WEE2
[11] = tested on: WNK1
[12] = tested on: WNK2
[13] = tested on: WNK3
[14] = tested on: WNK4
[15] = tested on: T3, YANK1
T3 construct: gene STK32A

[16] = tested on: T4, YANK2
T4 construct: gene STK32B

[17] = tested on: T5, YANK3
T5 construct: gene STK32C

[18] = tested on: T6, YES
T6 construct: gene YES1

[19] = tested on: T7, YSK1
T7 construct: gene STK25

[20] = tested on: T8, YSK4
T8 construct: gene MAP3K19
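Also: KINOMEscan kinase panel screen.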

| Structure (SMILES) | %Inh [1] | %Inh [2] | %Inh [3] | %Inh [4] | %Inh [5] | %Inh [6] | %Inh [7] | %Inh [8] | %Inh [9] | %Inh [10] | %Inh [11] | %Inh [12] | %Inh [13] | %Inh [14] | %Inh [15] | %Inh [16] | %Inh [17] | %Inh [18] | %Inh [19] | %Inh [20] |
| --- | --- | --- | --- | --- | --- | --- | --- | --- | --- | --- | --- | --- | --- | --- | --- | --- | --- | --- | --- | --- |
| CCOc1nccc(-c2c(-c3ccc(F)cc3)ncn2C2CCNCC2)n1 [SB-249175] | 36% | 15% | 28% | 34% | 26% | 13% | 24% | 51% | 0% | 18% | 25% | 4% | 4% | 0% | 52% | 36% | 0% | 0% | 2% | 37% |
| CCNC(=O)/C=C/c1n[nH]c2cc(Sc3ccccc3C(=O)NC)ccc12 | 0% | 0% | 10% | 36% | 1% | 99.9% | 0% | 14% | 14% | 0% | 0% | 5% | 0% | 10% | 17% | 0% | 0% | 20% | 0% | 86% |
| Cl.O=C(Nc1ccc(Oc2ccc3[nH]c(NC(=O)c4ccco4)nc3c2)cc1)Nc1cc(C(F)(F)F)ccc1F [GW683134] | 24% | 42% | 24% | 0% | 32% | 78% | 0% | 15% | 0% | 0% | 2% | 0% | 14% | 9% | 2% | 0% | 14% | 61% | 0% | 92.9% |
| O=C(O)C(F)(F)F.O=c1[nH]ccc2nc(N[C@@H]3CCNC3)nc(Nc3cc(Cl)cc(Cl)c3)c12 [GSK2188764] | 28% | 0% | 99.8% | 99.9% | 97.4% | 15% | 78% | 94% | 0% | 0% | 8% | 26% | 30% | 0% | 40% | 0% | 9% | 12% | 82% | 99.7% |
| CN1CCN(Cc2ccc(NC(=O)Nc3ccc(N(C)c4ccnc(Nc5ccc(CS(C)(=O)=O)cc5)n4)cc3)cc2)CC1.Cl [GW827654] | 87% | 35% | 0% | 51% | 95.9% | 99.9% | 42% | 65% | 0% | 27% | 36% | 45% | 42% | 0% | 19% | 0% | 6% | 0% | 7% | 100% |
| COc1cc(Nc2nccc(N3CCC(NC(=O)Nc4ccc5c(c4)OCO5)C3)n2)cc(OC)c1OC (centres unmarked) [GSK1379766] | 52% | 0% | 14% | 14% | 86% | 7% | 0% | 0% | 0% | 0% | 11% | 11% | 46% | 5% | 0% | 0% | 6% | 7% | 0% | 45% |
| c1ccc(Oc2ccc(Nc3ccnc4cc(-c5ccc(CN6CCCCC6)o5)ccc34)cc2)nc1 [GW567143] | 17% | 26% | 0% | 0% | 15% | 24% | 0% | 14% | 8% | 13% | 2% | 39% | 24% | 25% | 0% | 0% | 17% | 51% | 0% | 32% |
| Cc1ccc(C)c(NC(=O)Nc2ccc(C)c(-c3ccc(C(=O)Nc4ccncc4)cc3)c2)c1 [GSK1398473] | 4% | 20% | 10% | 0% | 15% | 3% | 0% | 0% | 12% | 12% | 17% | 97.6% | 11% | 17% | 7% | 0% | 15% | 29% | 0% | 87% |
| Cc1ccc(-c2ccc3occ(-c4ccc(S(C)=O)cc4)c3c2)nn1 (centres unmarked) | 18% | 0% | 0% | 0% | 0% | 0% | 61% | 0% | 0% | 0% | 0% | 18% | 0% | 0% | 0% | 1% | 24% | 0% | 1% | 4% |
| CN(c1ccc(NC(=O)Nc2cccc(Cl)c2)cc1)c1ccnc(N)n1.Cl [GW830707] | 0% | 0% | 5% | 17% | 0% | 97.4% | 0% | 0% | 4% | 0% | 28% | 12% | 38% | 5% | 0% | 16% | 29% | 0% | 0% | 67% |
| COc1ccc(C)c(Nc2ccnc(Nc3ccc(-c4cnc[nH]4)cc3)n2)c1.Cl [GW784041] | 0% | 44% | 0% | 0% | 6% | 0% | 54% | 0% | 0% | 8% | 0% | 0% | 0% | 0% | 0% | 0% | 0% | 29% | 0% | 7% |
| Cc1nn2c(=O)cc(N3CCO[C@H](C)C3)nc2n1Cc1cccc(Cl)c1Cl [GSK2373693] | 18% | 15% | 78% | 0% | 14% | 0% | 96.5% | 0% | 0% | 0% | 4% | 18% | 5% | 0% | 2% | 0% | 14% | 14% | 0% | 56% |
| O=C(Nc1n[nH]c2nc(-c3ccccc3O)ccc12)C1CC1 [SB-711880] | 6% | 0% | 0% | 0% | 16% | 0% | 0% | 0% | 0% | 79% | 0% | 30% | 0% | 0% | 0% | 0% | 0% | 0% | 0% | 70% |
| CC(C)NCC(Cc1ccccc1)NC(=O)c1cc(Br)c(-c2ccnc3[nH]ccc23)s1.Cl.Cl (centres unmarked) [GSK1383281] | 22% | 0% | 0% | 0% | 1% | 33% | 0% | 2% | 6% | 0% | 0% | 0% | 0% | 18% | 21% | 0% | 0% | 0% | 40% | 83% |
| Cc1cccc(Nc2nc(N[C@H]3CCCC[C@H]3N)ncc2C(N)=O)c1.Cl [GSK986310] | 19% | 21% | 72% | 80% | 43% | 0% | 56% | 0% | 41% | 8% | 9% | 30% | 32% | 0% | 50% | 46% | 51% | 44% | 54% | 82% |
| O=C(Nc1n[nH]c2cc(-c3cccs3)ccc12)C1CC1 [SB-731284] | 63% | 0% | 39% | 15% | 7% | 57% | 16% | 0% | 0% | 0% | 40% | 0% | 0% | 0% | 19% | 0% | 0% | 0% | 0% | 94% |
| COC(=O)Nc1nc2ccc(Oc3ccc(CC(=O)Nc4cc(C(F)(F)F)ccc4F)cc3)cc2[nH]1 [GW680903] | 24% | 0% | 0% | 0% | 0% | 63% | 0% | 13% | 1% | 0% | 0% | 4% | 21% | 48% | 9% | 0% | 0% | 8% | 3% | 42% |
| Cl.Cl.NC(CNC(=O)c1cc(Br)c(-c2ccnc3[nH]ccc23)s1)c1ccccc1 (centres unmarked) [GSK1322949] | 38% | 0% | 49% | 0% | 8% | 30% | 59% | 67% | 18% | 0% | 1% | 0% | 24% | 20% | 22% | 0% | 0% | 2% | 28% | 94.8% |
| O=C(Nc1c(F)cccc1F)c1cc(C(=O)c2ccccc2F)c[nH]1 [GSK1326180] | 0% | 0% | 15% | 0% | 2% | 0% | 5% | 0% | 2% | 6% | 8% | 0% | 0% | 0% | 1% | 0% | 0% | 0% | 10% | 0% |
